“And” between values parts separate entries of the source, which are not always exact repeats. Equal values may be shown once. Results filed as inconclusive are left out. Values without a mark were called inactive. The source made the active and inactive calls. Calls follow the shape of the dose curve; as a rule, active = well fitted activation curve with a large enough effect; inconclusive = small, poorly fitted or top-dose-only effect; inactive = flat fitted curve, though single readings scatter.

This is an account of results in PubChem BioAssay (NCATS).
Potency is read from the fitted curve at half-maximal effect.

This experiment in a line: qHTS assay for environmental chemicals that activate the Aryl hydrocarbon Receptor (AhR) signaling pathway (AID 651777). Also: nearly all actives have a fitted effect of over 15% in size. As to activation: % of control where 0% means no effect. As to conditions: 1A2-DRE human hepatoma cells, luciferase, 24 h; activation: active compounds read high. An excerpt:
National Center for Advancing Translational Sciences [NCATS]
NIH Chemical Genomics Center [NCGC]
U.S. Environmental Protection Agency [EPA]
National Institutes of Environmental Health Sciences [NIEHS]
National Toxicology Program [NTP]
The Aryl hydrocarbon Receptor (AhR) plays a critical role in the development of cancer or neoplasm and its formation is most likely due to genetic mutations and the influence of environment. Exposure to environmental pollutants such as polycyclic aromatic hydrocarbons (PAH), their halogenated derivatives and heterocyclic amines causes the induction of phase I and II enzymes. The transcriptional activation of CYP1A2 is directly regulated by AhR.
A cell based assay (1A2-DRE cells, developed by Puracyp, Inc., CA) was used to assess the activation of AhR. Human hepatoma cells were stably transfected with the dioxin response element (DRE) and CYP1A2 promoter fused to a luciferase gene. Increased luciferase activity can be used to identify the compounds that cause the induction of CYP1A2 and AhR activation.
1,200 cells in 5 uL/well were dispensed into white wall/solid bottom 1536-well plates using a Multidrop Combi (Thermo Scientific) dispenser. Following transfer of 23 nL compound or DMSO vehicle by a pin tool, the plates were incubated 24 hr at 37 C and 5% CO2. 5 ul One-Glo (Promega) was then added to each well and following 30 min incubation at room temperature, luciferase activity was quantified on a ViewLux CCD-based plate reader.
A general note: Quantitative high-throughput screening tests each substance at several concentrations.
`COc1cccc(C(=O)NN(C(=O)c2cc(C)cc(C)c2)C(C)(C)C)c1C`: the activation is 1.74%. For the compound `C=CC(=O)NCO`, the activation was 0.0723% and 1.42%.

For the compound `CC1=C(C(=O)Nc2ccccc2)S(=O)(=O)CCO1`, the activation was -2.25%. Turning to `O=S(=O)(c1ccc(Cl)cc1)c1cc(Cl)c(Cl)cc1Cl`, the activation is -2.98%. On the same count and under the same terms, for `CO/N=C(/C(=O)OC)c1ccccc1COc1ccccc1C` the value was 13.1%; for `COP(=S)(OC)Oc1ccc([N+](=O)[O-])c(C)c1`, 2.78%. For `COc1ccc(O)c(C(C)(C)C)c1`, the activation is 3.77%. On the same count and under the same terms, for `CNC(=S)S` the value was 0.794%; for `CC1(C)CON(Cc2ccccc2Cl)C1=O`, 5.31%. On to `CCCCCCCCCCCC#N`, for which the activation is 1.84%. The same measure, in the same setting: for `CNC(=O)Oc1cccc2c1OC(C)(C)C2O` (stereo not given) the value was 0.301%; for `O=C(O)C(F)(F)C(F)(F)C(F)(F)C(F)(F)C(F)(F)C(F)(F)C(F)(F)C(F)(F)C(F)(F)F`, -2.6% and 0.106%; for `CCc1cc(C)cc(CC)c1-c1c(OC(=O)C(C)(C)C)n2n(c1=O)CCOCC2`, 2.1%. For the compound `CCCCOC(=O)c1ccccc1C(=O)O`, the activation is -4.01%. On to `Clc1ccccc1-c1nnc(-c2ccccc2Cl)nn1`, for which the activation is 9.84%.

In the case of `CNC(=O)O/N=C/C(C)(C)S(C)(=O)=O`, the activation is -0.939%. Regarding `COC(=O)N(C(=O)N1COC2(C(=O)OC)Cc3cc(Cl)ccc3C2=N1)c1ccc(OC(F)(F)F)cc1` (stereo not given), the activation is 2.68%. For the compound `O=[As](O)(O)O`, the activation is -0.386%.

As to `c1ccc2cc3c(cc2c1)-c1cccc2cccc-3c12`, the Potency is 2.82 µM (active) and 2.51 µM (active). As for `ClC1=C(Cl)C2(Cl)C3C4OC4C(Cl)C3C1(Cl)C2(Cl)Cl` (stereo not given), the activation is -0.371%. On the same count and under the same terms, then `CNC(=O)/C=C(\C)OP(=O)(OC)OC`, with 7.36%; and `CN(c1c(Br)cc(Br)cc1Br)c1c([N+](=O)[O-])cc([N+](=O)[O-])cc1C(F)(F)F`, with -7.94%. For the compound `Fc1ccc(Oc2ccnc3cc(Cl)cc(Cl)c23)cc1`, the activation was 15%.

In the case of `O=C(Nc1ccccc1)Nc1ccnc(Cl)c1`, the activation was 11%.

For the compound `CCc1cnc(C2=NC(C)(C(C)C)C(=O)N2)c(C(=O)O)c1` (stereo not given), the activation was -2.09%. For `O=C(O)[C@@H]1[C@H](C(=O)O)[C@@]2(Cl)C(Cl)=C(Cl)[C@]1(Cl)C2(Cl)Cl`, the activation was 1.48%. For the compound `COP(=O)(OC)Oc1ccc([N+](=O)[O-])cc1`, the activation is 0.442%. On the same count and under the same terms, then `CCC(C)(C)c1ccc(O)c(C(C)(C)CC)c1`, with -1.01%; and `O=Cc1cccc(Oc2ccccc2)c1`, with -0.398%. For `O=P(Oc1ccccc1)(Oc1ccccc1)Oc1ccccc1`, the activation is 2.98%. Same read-out and setting: then `CCOP(=O)(OCC)SCSCC`, with 0.0868%; and `Cc1c(F)c(F)c(COC(=O)C2C(/C=C(\Cl)C(F)(F)F)C2(C)C)c(F)c1F` (stereo not given), with 0.802%. As to `C1CC[CH]([Sn]([CH]2CCCCC2)[CH]2CCCCC2)CC1`, the activation was 3.62%. For `CC(C)Oc1cc(-n2nc(C(C)(C)C)oc2=O)c(Cl)cc1Cl`, the activation was 0.842%. Take `[Cl][Sn]([c]1ccccc1)([c]1ccccc1)[c]1ccccc1`: the activation is -11.4%. On the same count and under the same terms, then `CCC[CH2][Sn]([CH2]CCC)[CH2]CCC`, with -0.508%; and `O=C=Nc1ccc(Cl)cc1`, with 2.71%. For the compound `CCc1nn(C)c(C(=O)NCc2ccc(C(C)(C)C)cc2)c1Cl`, the activation is 6.31%. With `OC(Cn1cncn1)(c1ccc(F)cc1)c1ccccc1F` (stereo not given), the activation is -1.4%. On to `CCOP(=O)(OCC)OP(=O)(OCC)OCC`, for which the activation was -0.108%.
